Measurements: PubChem BioAssay (EPA / NIEHS)
“And” between values parts separate entries of the source, which are not always exact repeats. Equal entries are not always repeated. Inconclusive results are not listed. The source holds several records for some structures; these can differ, active in one and inactive in another. The source made the active and inactive calls. Rule for the calls: active = hit-call score of the fitted dose curve at least 0.9, where 1 is the maximum; inconclusive = response in the unintended direction; inactive = score below 0.9.

Legend:
[1] = target: human Adenosine A2a Receptor (AdoRA2a), ADORA2A (gene 135) (UniProt P29274); experiment: NVS_GPCR_hAdoRA2a: NovaScreen (NVS) G Protein-Coupled Receptor Assay for human Adenosine A2a Receptor (AdoRA2a) (AID 2283256)
In short: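 Radioligand displacement on HEK293-derived membrane protein, cell-free; filter-based scintillation counting 1.5 hours after dosing, loss of signal vs DMSO. Single-point duplicate screen at 25 uM, actives retested in concentration series.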

[2] = tested on: rat Monoamine Oxidase, MAO-A, Central (MAOAC), gene 29253; experiment: NVS_ENZ_rMAOAC: NovaScreen (NVS) Enzymatic Assay for rat Monoamine Oxidase, MAO-A, Central (MAOAC) (AID 2283243);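 note: potency refers to inhibition seen as signal drop below DMSO baseline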
In short: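 Steps: rat brain protein extract dosed with test chemical (25 uM, duplicate, primary); incubated 1.5 h; radiolabelled product separated from substrate and counted. Signal loss versus DMSO scored as inhibition.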

[3] = tested on: guinea pig Leukotriene B4 Receptor (LTB4), gene 100379538; experiment: NVS_GPCR_gLTB4: NovaScreen (NVS) G Protein-Coupled Receptor Assay for guinea pig Leukotriene B4 Receptor (LTB4) (AID 2283247)
In short: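 Radioligand displacement on guinea pig spleen membranes, filter-based scintillation counting 2 h after dosing. Primary duplicate single point at 25 uM; hits over threshold (e.g. 30% inhibition) run in concentration-response up to 50 uM, DMSO baseline.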

[4] = target: human Serotonin, 5-Hydroxytryptamine Receptor 5A (5HT5A), HTR5A (gene 3361) (UniProt P47898); experiment: NVS_GPCR_h5HT5A: NovaScreen (NVS) G Protein-Coupled Receptor Assay for human Serotonin, 5-Hydroxytryptamine Receptor 5A (5HT5A) (AID 2283251)
In short: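 Cell-free radioligand displacement binding on HEK293-derived membrane protein, 1 h incubation, filter-based scintillation counting. Primary screen in duplicate at 25 uM, actives followed in concentration series; loss of signal fitted versus DMSO.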

[5] = target: human Serotonin, 5-Hydroxytryptamine Receptor 7 (5HT7), HTR7 (gene 3363) (UniProt P34969); experiment: NVS_GPCR_h5HT7: NovaScreen (NVS) G Protein-Coupled Receptor Assay for human Serotonin, 5-Hydroxytryptamine Receptor 7 (5HT7) (AID 2283255);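 note: hits reduce specific radioligand binding relative to DMSO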
In short: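 Radioligand displacement on membranes from CHO cells expressing human 5HT7, 1 h incubation, filter-based scintillation counting. Primary screen used a single 25 uM concentration in duplicate; actives were followed up in concentration series.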

[6] = target: human Adrenergic, Alpha 2c Receptor (Adra2C), ADRA2C (gene 152) (UniProt P18825); experiment: NVS_GPCR_hAdra2C: NovaScreen (NVS) G Protein-Coupled Receptor Assay for human Adrenergic, Alpha 2c Receptor (Adra2C) (AID 2283259)
In short: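 Radioligand binding on Sf9-expressed receptor membranes, 1 h after chemical dosing, filter-based scintillation read-out. Loss of binding fitted positively versus DMSO; primary duplicate screen at 25 uM, actives retested in concentration series.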

[7] = target: guinea pig Leukotriene D4 Receptor (LTD4), CYSLTR1 (gene 100135514) (UniProt Q2NNR5); experiment: NVS_GPCR_gLTD4: NovaScreen (NVS) G Protein-Coupled Receptor Assay for guinea pig Leukotriene D4 Receptor (LTD4) (AID 2283248)
In short: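 Radioligand displacement on guinea pig lung membranes, 1 h incubation, filtration and scintillation counting; DMSO as negative control. Duplicate 25 uM primary screen, then singleton concentration-response up to 50 uM.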

[8] = target: human Adenosine A1 Receptor (AdoRA1), ADORA1 (gene 134) (UniProt P30542); experiment: NVS_GPCR_hAdoRA1: NovaScreen (NVS) G Protein-Coupled Receptor Assay for human Adenosine A1 Receptor (AdoRA1) (AID 2283254)
In short: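 Hum. cortical membranes + radioligand, cmpd 1 h; filtration, scintillation count. Readout = decrease vs DMSO. Primary 25 uM dup; hits → conc. series.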

[9] = target: human Adrenergic, Beta 1 Receptor (Adrb1), ADRB1 (gene 153) (UniProt P08588); experiment: NVS_GPCR_hAdrb1: NovaScreen (NVS) G Protein-Coupled Receptor Assay for human Adrenergic, Beta 1 Receptor (Adrb1) (AID 2283258)
In short: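 Cell-free radioligand displacement on receptor from human neuroepithelioma cells; 2 h after dosing, filter-based scintillation counting. Primary screen in duplicate at 25 uM, actives retested in concentration series; loss of signal vs DMSO baseline.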

[10] = target: Type-1 angiotensin II receptor (Homo sapiens) (UniProt P30556); experiment: NVS_GPCR_hAT1: NovaScreen (NVS) G Protein-Coupled Receptor Assay for human Angiotensin II receptor type 1 (AT1) (AID 2283263)
In short: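 Membranes from KAN-TS cells; radioligand competitive displacement, 3 h, filtration and scintillation counting. Single-point duplicate screen at 25 uM, then concentration-response up to 50 uM for hits; loss of signal fitted versus DMSO.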

[11] = target: human Dopamine Receptor D4.4 (DRD4.4), DRD4 (gene 1815) (UniProt P21917); experiment: NVS_GPCR_hDRD4.4: NovaScreen (NVS) G Protein-Coupled Receptor Assay for human Dopamine Receptor D4.4 (DRD4.4) (AID 2283264)
In short: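 Radioligand displacement on human DRD4.4 from CHO-derived membranes, 1 hour incubation, bound counts read by filtration and scintillation. Primary screen in duplicate at 25 uM; actives followed up in concentration series.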

[12] = target: human Dopamine Receptor D2 (DRD2), DRD2 (gene 1813) (UniProt P14416); experiment: NVS_GPCR_hDRD2s: NovaScreen (NVS) G Protein-Coupled Receptor Assay for human Dopamine Receptor D2 (DRD2) (AID 2283266)
In short: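 Radioligand displacement used human DRD2 membranes extracted from CHO cells and was read by filter-based scintillation counting after 1.5 hours. Primary screening was in duplicate at 25 uM. Loss of signal versus DMSO was fitted, with concentration series in follow-up.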

[13] = target: human Adrenergic, Alpha 2A Receptor (Adra2A), ADRA2A (gene 150) (UniProt P08913); experiment: NVS_GPCR_hAdra2A: NovaScreen (NVS) G Protein-Coupled Receptor Assay for human Adrenergic, Alpha 2A Receptor (Adra2A) (AID 2283257)
In short: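 Radioligand filter-binding was run on HT29-derived membranes, cell-free, read by scintillation counting 1 h after dosing. Primary screening was in duplicate at 25 uM, with concentration series in follow-up. Loss of signal versus DMSO indicates displacement.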

[14] = target: human Serotonin, 5-Hydroxytryptamine Receptor 6 (5HT6), HTR6 (gene 3362) (UniProt P50406); experiment: NVS_GPCR_h5HT6: NovaScreen (NVS) G Protein-Coupled Receptor Assay for human Serotonin, 5-Hydroxytryptamine Receptor 6 (5HT6) (AID 2283253)
In short: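 Radioligand binding to 5HT6 in HEK293-derived membranes, cell-free, 1 h after dosing; bound ligand measured by filter-based scintillation counting. Primary screen in duplicate at 25 uM; actives retested in concentration series.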

[15] = target: Beta-2 adrenergic receptor (Homo sapiens) (UniProt P07550); experiment: NVS_GPCR_hAdrb2: NovaScreen (NVS) G Protein-Coupled Receptor Assay for human Adrenergic, Beta 2 Receptor (Adrb2) (AID 2283261)
In short: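 Filter-based radioligand binding using receptor prepared from CHO cells, 1 h incubation, scintillation counting. Primary screen in duplicate at 25 uM, actives retested in concentration series; loss of binding relative to DMSO.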

[16] = tested on: guinea pig Muscarinic, Peripheral (Mperiperal) Receptor, Non-selective Binding, gene 100379235; experiment: NVS_GPCR_gMPeripheral_NonSelective: NovaScreen (NVS) G Protein-Coupled Receptor Assay for guinea pig Muscarinic, Peripheral (Mperiperal) Receptor, Non-selective Binding (AID 2283250)
In short: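 Guinea pig bladder membranes, radioligand binding read 1 h after dosing by filter scintillation counting; loss of signal vs DMSO. Primary duplicate screen at 25 uM, then concentration-response up to 50 uM.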

[17] = target: human Endothelin Receptor Type A (ETA), EDNRA (gene 1909) (UniProt P25101); experiment: NVS_GPCR_hETA: NovaScreen (NVS) G Protein-Coupled Receptor Assay for human Endothelin Receptor Type A (ETA) (AID 2283265)
In short: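 Cell-free radioligand displacement using SH-SY5Y-derived protein, 3 h incubation, filter-based scintillation counting. Primary screen in duplicate at 25 uM; actives then run in concentration-response up to 50 uM; loss of binding fitted versus DMSO.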

[18] = NVS_GPCR_bNPY_NonSelective: NovaScreen (NVS) G Protein-Coupled Receptor Assay for bovine Neuropeptide Y (NPY) Receptor, Non-selective Binding (AID 2283245)
In short: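 Bovine hippocampal membranes incubated 1 hour with radioligand and test chemical. Bound ligand measured by filter-based scintillation counting. Single-concentration screen at 25 uM in duplicate, then concentration-response up to 50 uM.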

Chain of human Adrenergic, Alpha 2c Receptor (Adra2C), ADRA2C (gene 152) (P18825 whole entry, looked up): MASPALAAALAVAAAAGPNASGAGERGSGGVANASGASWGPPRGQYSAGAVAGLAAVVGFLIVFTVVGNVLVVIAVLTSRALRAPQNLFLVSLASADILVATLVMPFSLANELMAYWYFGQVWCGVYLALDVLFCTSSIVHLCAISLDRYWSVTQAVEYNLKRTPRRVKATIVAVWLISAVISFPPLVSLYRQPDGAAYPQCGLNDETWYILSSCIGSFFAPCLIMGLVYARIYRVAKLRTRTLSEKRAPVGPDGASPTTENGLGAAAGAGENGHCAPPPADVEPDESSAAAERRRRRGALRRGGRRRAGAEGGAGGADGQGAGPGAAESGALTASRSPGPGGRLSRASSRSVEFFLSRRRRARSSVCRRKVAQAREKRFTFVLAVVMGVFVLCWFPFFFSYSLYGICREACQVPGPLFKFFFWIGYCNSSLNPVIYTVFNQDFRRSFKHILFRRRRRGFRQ
Chain of human Serotonin, 5-Hydroxytryptamine Receptor 5A (5HT5A), HTR5A (gene 3361) (P47898 whole entry, looked up): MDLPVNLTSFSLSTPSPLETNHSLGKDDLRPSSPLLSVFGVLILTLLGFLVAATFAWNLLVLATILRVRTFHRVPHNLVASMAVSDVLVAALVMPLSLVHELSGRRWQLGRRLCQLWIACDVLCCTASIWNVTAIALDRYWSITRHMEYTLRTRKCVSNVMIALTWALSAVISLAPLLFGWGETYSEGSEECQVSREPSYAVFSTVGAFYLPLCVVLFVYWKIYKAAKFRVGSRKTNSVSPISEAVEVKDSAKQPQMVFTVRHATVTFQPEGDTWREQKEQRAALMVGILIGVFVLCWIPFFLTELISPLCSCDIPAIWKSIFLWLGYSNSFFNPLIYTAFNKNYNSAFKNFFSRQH
Chain of human Serotonin, 5-Hydroxytryptamine Receptor 7 (5HT7), HTR7 (gene 3363) (P34969 whole entry, looked up): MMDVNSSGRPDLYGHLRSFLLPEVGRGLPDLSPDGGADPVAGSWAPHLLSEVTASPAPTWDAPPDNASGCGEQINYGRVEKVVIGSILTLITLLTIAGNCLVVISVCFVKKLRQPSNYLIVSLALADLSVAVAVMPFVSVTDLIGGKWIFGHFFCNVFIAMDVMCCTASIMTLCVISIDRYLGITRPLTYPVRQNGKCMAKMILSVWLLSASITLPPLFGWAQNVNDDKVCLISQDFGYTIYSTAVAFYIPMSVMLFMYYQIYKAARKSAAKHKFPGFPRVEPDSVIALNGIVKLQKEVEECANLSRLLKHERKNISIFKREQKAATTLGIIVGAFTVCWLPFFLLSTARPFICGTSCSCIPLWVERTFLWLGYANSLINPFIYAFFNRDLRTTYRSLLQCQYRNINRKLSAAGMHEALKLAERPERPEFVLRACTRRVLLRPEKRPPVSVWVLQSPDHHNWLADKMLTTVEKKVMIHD
Chain of human Dopamine Receptor D4.4 (DRD4.4), DRD4 (gene 1815) (P21917 whole entry, looked up): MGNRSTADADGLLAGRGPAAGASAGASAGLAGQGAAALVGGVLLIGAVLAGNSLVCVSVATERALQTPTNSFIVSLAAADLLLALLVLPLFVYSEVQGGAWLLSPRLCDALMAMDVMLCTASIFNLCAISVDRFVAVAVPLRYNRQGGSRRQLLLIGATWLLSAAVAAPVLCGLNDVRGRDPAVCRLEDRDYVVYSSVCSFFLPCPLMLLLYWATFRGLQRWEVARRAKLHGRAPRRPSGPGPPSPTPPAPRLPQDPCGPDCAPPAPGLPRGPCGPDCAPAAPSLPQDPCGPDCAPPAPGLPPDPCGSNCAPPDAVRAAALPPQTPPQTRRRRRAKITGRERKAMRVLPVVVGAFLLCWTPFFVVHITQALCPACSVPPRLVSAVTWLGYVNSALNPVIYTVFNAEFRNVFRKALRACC
Chain of human Adenosine A1 Receptor (AdoRA1), ADORA1 (gene 134) (P30542 whole entry, looked up): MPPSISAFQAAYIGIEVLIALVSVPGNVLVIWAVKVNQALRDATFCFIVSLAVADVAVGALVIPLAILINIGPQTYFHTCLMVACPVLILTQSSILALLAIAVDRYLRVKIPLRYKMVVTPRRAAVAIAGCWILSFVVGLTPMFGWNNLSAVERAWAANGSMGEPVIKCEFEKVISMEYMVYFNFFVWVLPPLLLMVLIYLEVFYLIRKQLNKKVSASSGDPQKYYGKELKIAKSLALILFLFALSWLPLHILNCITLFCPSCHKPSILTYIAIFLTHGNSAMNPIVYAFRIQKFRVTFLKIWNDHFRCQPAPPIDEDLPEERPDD
Chain of human Adenosine A2a Receptor (AdoRA2a), ADORA2A (gene 135) (P29274 whole entry, looked up): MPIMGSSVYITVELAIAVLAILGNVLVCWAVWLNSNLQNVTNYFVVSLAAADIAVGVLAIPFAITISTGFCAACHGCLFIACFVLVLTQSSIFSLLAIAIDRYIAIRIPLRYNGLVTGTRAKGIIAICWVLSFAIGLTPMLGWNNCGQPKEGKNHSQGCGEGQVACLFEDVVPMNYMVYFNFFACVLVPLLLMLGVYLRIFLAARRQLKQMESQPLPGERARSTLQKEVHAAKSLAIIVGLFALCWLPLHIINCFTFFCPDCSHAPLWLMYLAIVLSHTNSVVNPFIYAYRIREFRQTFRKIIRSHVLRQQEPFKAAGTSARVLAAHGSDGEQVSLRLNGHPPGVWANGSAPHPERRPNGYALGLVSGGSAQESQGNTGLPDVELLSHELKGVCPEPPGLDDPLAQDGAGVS
Chain of Type-1 angiotensin II receptor (Homo sapiens) (P30556 whole entry, looked up): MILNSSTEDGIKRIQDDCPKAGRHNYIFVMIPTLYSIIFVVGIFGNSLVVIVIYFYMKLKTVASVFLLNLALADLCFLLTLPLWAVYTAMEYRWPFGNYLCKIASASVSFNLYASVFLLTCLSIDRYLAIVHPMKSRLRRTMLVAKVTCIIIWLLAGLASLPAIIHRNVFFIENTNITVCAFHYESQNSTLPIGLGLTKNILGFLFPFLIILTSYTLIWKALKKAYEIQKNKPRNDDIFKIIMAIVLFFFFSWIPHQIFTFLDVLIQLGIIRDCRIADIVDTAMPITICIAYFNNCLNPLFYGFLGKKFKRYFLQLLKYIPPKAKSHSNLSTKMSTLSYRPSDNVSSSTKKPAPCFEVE
Chain of human Dopamine Receptor D2 (DRD2), DRD2 (gene 1813) (P14416 whole entry, looked up): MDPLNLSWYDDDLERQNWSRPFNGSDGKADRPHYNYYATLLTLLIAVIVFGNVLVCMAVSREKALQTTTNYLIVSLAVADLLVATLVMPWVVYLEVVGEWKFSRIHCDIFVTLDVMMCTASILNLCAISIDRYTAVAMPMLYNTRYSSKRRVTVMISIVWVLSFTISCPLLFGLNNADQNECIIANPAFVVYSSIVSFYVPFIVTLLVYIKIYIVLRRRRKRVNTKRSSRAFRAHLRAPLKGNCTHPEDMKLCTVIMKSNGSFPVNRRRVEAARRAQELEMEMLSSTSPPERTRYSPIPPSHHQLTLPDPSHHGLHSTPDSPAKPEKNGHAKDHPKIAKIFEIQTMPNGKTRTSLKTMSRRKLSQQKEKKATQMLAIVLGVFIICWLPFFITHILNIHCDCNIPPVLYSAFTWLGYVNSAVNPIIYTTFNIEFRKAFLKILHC
Chain of guinea pig Leukotriene D4 Receptor (LTD4), CYSLTR1 (gene 100135514) (Q2NNR5 whole entry, looked up): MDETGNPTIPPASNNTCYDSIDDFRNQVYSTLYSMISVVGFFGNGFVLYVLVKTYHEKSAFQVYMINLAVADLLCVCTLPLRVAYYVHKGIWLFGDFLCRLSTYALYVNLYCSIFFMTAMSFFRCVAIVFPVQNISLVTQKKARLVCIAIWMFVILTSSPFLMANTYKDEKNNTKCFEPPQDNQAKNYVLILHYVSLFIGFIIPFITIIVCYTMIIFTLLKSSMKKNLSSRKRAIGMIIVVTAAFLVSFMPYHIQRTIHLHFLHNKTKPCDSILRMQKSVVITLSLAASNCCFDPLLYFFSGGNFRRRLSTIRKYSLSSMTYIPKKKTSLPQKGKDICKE
Chain of human Adrenergic, Beta 1 Receptor (Adrb1), ADRB1 (gene 153) (P08588 whole entry, looked up): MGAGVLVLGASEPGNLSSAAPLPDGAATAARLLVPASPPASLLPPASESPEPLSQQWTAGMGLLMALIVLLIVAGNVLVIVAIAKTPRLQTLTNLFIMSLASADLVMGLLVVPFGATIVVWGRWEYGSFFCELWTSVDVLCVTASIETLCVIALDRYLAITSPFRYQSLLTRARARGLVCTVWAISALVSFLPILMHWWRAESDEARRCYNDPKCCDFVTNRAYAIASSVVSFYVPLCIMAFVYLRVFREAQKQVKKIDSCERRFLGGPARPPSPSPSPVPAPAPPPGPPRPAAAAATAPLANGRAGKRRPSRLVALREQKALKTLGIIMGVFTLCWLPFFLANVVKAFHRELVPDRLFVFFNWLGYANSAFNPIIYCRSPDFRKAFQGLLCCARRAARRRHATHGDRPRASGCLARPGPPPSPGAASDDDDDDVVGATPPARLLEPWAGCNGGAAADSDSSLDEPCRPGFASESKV
Chain of human Adrenergic, Alpha 2A Receptor (Adra2A), ADRA2A (gene 150) (P08913 whole entry, looked up): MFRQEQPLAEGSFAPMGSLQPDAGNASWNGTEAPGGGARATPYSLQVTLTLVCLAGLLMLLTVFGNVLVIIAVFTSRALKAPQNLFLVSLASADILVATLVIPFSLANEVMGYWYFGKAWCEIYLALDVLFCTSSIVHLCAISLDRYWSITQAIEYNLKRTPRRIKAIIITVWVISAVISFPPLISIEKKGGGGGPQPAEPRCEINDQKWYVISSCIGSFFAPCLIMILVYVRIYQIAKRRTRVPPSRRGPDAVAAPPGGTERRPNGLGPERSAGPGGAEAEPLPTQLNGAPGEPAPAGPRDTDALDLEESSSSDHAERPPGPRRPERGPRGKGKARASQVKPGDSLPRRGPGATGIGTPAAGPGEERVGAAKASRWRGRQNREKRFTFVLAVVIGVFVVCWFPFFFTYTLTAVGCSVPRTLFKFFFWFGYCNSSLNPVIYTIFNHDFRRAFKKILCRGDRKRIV

ClC1C(Cl)C(Cl)C(Cl)C(Cl)C1Cl (stereo unspecified)
AC50 [1]: 15.6 µM (active)

O=C(Nc1ccccc1)Nc1cnns1
AC50 [2]: 5.16 µM (active)
AC50 [3]: 25 µM (active)
AC50 [4]: 3.88 µM (active)
outcome [5]: inactive
outcome [1]: inactive
AC50 [6]: 4.96 µM (active)

Oc1ccc(Cl)cc1Cc1ccccc1
AC50 [2]: 17.3 µM (active) and 25.2 µM (active)
outcome [2]: inactive
AC50 [7]: 6.93 µM (active)
outcome [7]: inactive
AC50 [4]: 25.2 µM (active) [middle of 6 runs]
AC50 [8]: 16.1 µM (active) [middle of 6 runs]
AC50 [5]: 20.8 µM (active) [middle of 5 runs]
AC50 [1]: 25.2 µM (active) and 15.1 µM (active)
AC50 [9]: 33.3 µM (active) [middle of 5 runs]
AC50 [6]: 25.2 µM (active) [middle of 6 runs]
outcome [10]: inactive
AC50 [11]: 25.2 µM (active)
AC50 [12]: 33.5 µM (active) [middle of 6 runs]

CCC(C)(C)C(=O)OC1=C(c2ccc(Cl)cc2Cl)C(=O)OC12CCCCC2
outcome [4]: inactive
outcome [6]: inactive

OCCOc1ccccc1
outcome [13]: inactive

COC(=O)c1ccccc1CS(=O)(=O)NC(=O)Nc1nc(OC)cc(OC)n1
AC50 [2]: 25 µM (active)

N#Cc1c(Cl)c(Cl)c(Cl)c(C#N)c1Cl
outcome [14]: inactive
outcome [10]: inactive

O=S1OCC2C(CO1)C1(Cl)C(Cl)=C(Cl)C2(Cl)C1(Cl)Cl (stereo unspecified)
outcome [4]: inactive

COc1nn(CSP(=S)(OC)OC)c(=O)s1
AC50 [15]: 6.74 µM (active)

O=C1c2ccccc2C(=O)N1SC(Cl)(Cl)Cl
outcome [16]: inactive
outcome [4]: inactive
AC50 [14]: 16.3 µM (active)

Oc1cc(Cl)ccc1Oc1ccc(Cl)cc1Cl
AC50 [2]: 38.9 µM (active)
outcome [5]: inactive
AC50 [9]: 37.5 µM (active)
AC50 [6]: 6.8 µM (active)
outcome [17]: inactive
outcome [12]: inactive

CCC(C)(NC(=O)c1cc(Cl)c(C)c(Cl)c1)C(=O)CCl (stereo unspecified)
outcome [4]: inactive

CCOc1nc(NC)nc(NC(=O)NS(=O)(=O)c2ccccc2C(=O)OC)n1
outcome [13]: inactive

CC[C@H](C)[C@H]1O[C@]2(C=C[C@@H]1C)C[C@@H]1C[C@@H](C/C=C(\C)[C@@H](O[C@H]3C[C@H](OC)[C@@H](O[C@H]4C[C@H](OC)[C@@H](O)[C@H](C)O4)[C@H](C)O3)[C@@H](C)/C=C/C=C3\CO[C@@H]4[C@H](O)C(C)=C[C@@H](C(=O)O1)[C@]34O)O2 (tested in a mixture with another compound)
outcome [18]: inactive
AC50 [7]: 25 µM (active)
AC50 [4]: 3.1 µM (active)
AC50 [5]: 6.77 µM (active)
AC50 [9]: 6.87 µM (active)
AC50 [6]: 6.06 µM (active)
AC50 [10]: 8.16 µM (active)
